Broadly, the viability is a read-out of living cells in per cent, often relative to untreated cells.

The nature of the test: reducers of endogenous Her2 protein level, primary screen, SKBR3 breast tumor cells, AlphaScreen, ATP viability (AID 461).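 Further: percent of carrier control wells set as 100% viability.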 The note with it: 18-24 h, measured here: SKBR3 viability, ATP luminescence, at 10 µM. For orientation: In Alpha technology, singlet oxygen from a donor bead excites a nearby acceptor bead.
Turning to `Cc1cc(C)cc(-n2ccnc2SCC(=O)Nc2ccc3c(c2)OCCO3)c1`, the viability was 119%.
Then `CC(C)CNC(=O)c1ccccc1NC(=O)CN(c1ccc2c(c1)OCCO2)S(C)(=O)=O`, with 92%; and `N#Cc1cnn(Cc2ccc(Cl)cc2)c1N`, with 92%; and `Cc1cc(C)c2cc(CN(CC3CCCO3)C(=O)NC3CCCCC3)c(=O)[nH]c2c1` (centres undefined), with 78.5%.
In the case of `Cc1cc2c(cc(C(=O)OCC(=O)NCc3cccs3)n2C(C)C)o1` it was 83%.
In the case of `CCCOc1ccccc1NC(=O)c1ccc(N)cc1` it was 95%; in that of `COC(=O)/C=c1\sc2ncnn2c1=O`, 95%.
As to `COc1cccc(CN=CC2=C(O)CC(C)(C)CC2=O)c1OC`, the viability amounted to 106%.
In the case of `CC(=O)Nc1ccc(NC(=O)C(C)Oc2ccccc2F)cc1` (centres undefined) it was 102%; in that of `Cc1nnc(NC(=O)CSc2nnc(-c3ccc(S(=O)(=O)N4CCCC4)cc3)n2C)s1`, 93%; in that of `CCn1ncc(C2=NOC(C(=O)Nc3ccc4c(c3)OCO4)C2)c1C` (centres undefined), 95.5%.
In the case of `COC(=O)C1=CN(C)C=C(C(=O)OC)C1c1ccc(O)c(OC)c1` it was 96.5%; in that of `COc1ccccc1-c1nc(SCc2ccccn2)n[nH]1`, 104%; in that of `CCOC(=O)Cn1c(CN2CCOCC2)nc2c1c(=O)[nH]c(=O)n2C`, 95%.
In the case of `O=C(O)c1ccc2noc(-c3ccccc3)c2c1` it was 127%; in that of `O=S(CC(O)COCc1ccc(Cl)cc1)c1ccccn1` (centres undefined), 100%; in that of `CCn1c(CCNC(=O)c2cccs2)nnc1SCC(=O)c1ccc(OC)cc1`, 106%.
As for `O=C(Cn1ncc2c(=O)oc3ccccc3c21)Nc1nc2ccccc2s1`, the viability was 113%.
As for `COCc1nnc(NS(=O)(=O)c2ccc(Br)cc2)s1`, the viability was found to be 99.5%.
Turning to `COc1ccc(S(=O)(=O)NCc2ccc(C(=O)O)cc2)cc1`, the viability was determined as 102%.
In the case of `Cc1ccc(S(=O)(=O)CC2CSc3nnc(C)c(=O)n32)cc1` (centres undefined), the viability came out at 136%.
In the case of `Cc1occc1C(=O)Nc1cccnc1` it was 101%; in that of `CN(C1CCCCC1)S(=O)(=O)c1ccc(S(=O)(=O)N2CCCC2)cc1`, 84.5%.
In the case of `Cn1cccc1Cc1nnc(SCC(=O)Nc2ccccc2F)n1CCc1ccccc1` it was 78.5%.
In the case of `COc1ccc(C(=O)CSc2nc(C)cc(=O)[nH]2)cc1` it was 99.5%.
For `CCCCCC1CC(CC#CCN2CCOCC2)C(=O)O1` (centres undefined), the viability was found to be 86%.
Take `O=C(COc1ccccc1)Nc1ccccc1N1CCN(c2ccccc2)CC1`: the viability is 80%.
Then `Brc1ccc(C2=Nn3c(nnc3-c3ccncc3)SC2)cc1`, with 94.5%; and `Cc1nc2sc3c(c2c(=O)o1)CCC3`, with 110%; and `Cc1ccc(S(=O)(=O)Cn2nnnc2CN(Cc2ccco2)Cc2cccs2)cc1`, with 91.5%.
Regarding `CC(=O)NCc1ccc(C(=O)CSc2nnc(-c3ccncc3)n2Cc2ccccc2)o1`, the viability came to 99.5%.
Then `CCOC(=O)c1ccc(Oc2nc(NC)nc(OC)n2)cc1`, with 100%; and `O=P(O)(O)C(O)C(F)(F)C(F)(F)C(F)(F)C(F)F` (centres undefined), with 108%.
Then `COc1ccc(C)cc1NC(=O)CN1CCN(S(=O)(=O)c2ccc(Cl)cc2)CC1`, with 81.5%; and `COc1ccc(OC)c2[nH]c(=O)c(CCNC(=O)CC(C)C)cc12`, with 111%; and `O=S(=O)(Cc1ccccc1)N1CCN(Cc2ccccc2)CC1`, with 84.5%.
Consider `COC(=O)C1C(=O)C2=C(CC1C)NC(=O)CC2c1ccccc1` (centres undefined), for which the viability turned out to be 102%.
For the molecule `CC(C)CCNC(=O)C(c1ccco1)N(CC1CCCO1)C(=O)Cn1nnc2ccccc21` (centres undefined), the viability amounted to 100%.
Then `CC(C)COc1ccc(-c2nnn(CC(=O)N3CCCC3)n2)cc1`, with 86%.

Source of the values: PubChem BioAssay.
